# This is a sample that favours compounds with a hit; in the whole collection about 12% have one here.
# G9a block = G9a (human) methyltransferase inhibition | Potency, µM (titrated, usually from 102 µM), for inactives: at the highest dose activity, negative = inhibition, actives largely listed as inhibitors | AID 504332 | G9a H3K9 monomethylation, AlphaScreen, 2 h | 350,000 tested, 8.8% active; note: % is set by controls: 0 for no effect and ±100 for the full control effect; nearly all actives have a fitted effect of over 75% in size
#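 Methyltransferase reactions run at room temperature for 2 h (20 nM enzyme, 500 nM biotin-H3K9 peptide, 20 uM SAM) after a 15 min compound preincubation; product detected by AlphaScreen beads and anti-H3K9me1 antibody.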
# HP1b chromo inh = HP1-beta chromodomain-methylated histone interaction inhibition. P83916. AlphaScreen HP1-beta / biotin-H3K9me3 peptide binding. Potency, µM (titrated, usually from 114 µM), for the others: at the top dose activity change, negative = inhibition, hits mostly inhibitors. 390,000 tested, 0.56% active; note: nearly all actives have a fitted effect of over 70% in size
#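 Compound inhibition of the preformed complex between 50 nM HP1-beta and 50 nM biotinylated H3K9me3 peptide was read by AlphaScreen. Buffer was PBS pH 7.4 with 0.01% Tween-20. Incubations ran 30 min at room temperature, with 10 ug/mL donor/acceptor beads.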
# BAZ2B inh = inhibitors of human BAZ2B bromodomain. Q9UIF8. AlphaScreen BAZ2B-H3K14Ac peptide displacement. Potency, µM (highest dose often 114 µM), without a hit: at the highest dose activity change, negative = inhibition, hits mostly inhibitors. 360,000 tested, 4.4% active; note: % is set by controls: 0 for no effect and ±100 for the full control effect; nearly all actives have a fitted effect of over 60% in size
#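 AlphaScreen displacement of biotin-H3(5-23)K14Ac peptide (50 nM final) from BAZ2B (50 nM final) in PBS pH 7.4, 0.01% Tween-20; complex preformed 30 min RT, then compounds (top 110 uM) 30 min RT, beads 20 min dark.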
# JMJD2A Tudor = inhibitors of human JMJD2A Tudor domain; 390,000 tested, 4.4% active; Potency, µM (series often up to 114 µM), for inactives: at the top dose activity change, negative = inhibition, most hits filed as inhibitors; O75164; AlphaScreen JMJD2A-Tudor / H3K4me3 peptide binding; note: % is set by controls: 0 for no effect and ±100 for the full control effect; nearly all actives have a fitted effect of over 50% in size
# Sfp inh = blocks B. subtilis Sfp PPTase activity. Q9F4F7. Biochemical Sfp PPTase activity, qHTS. Potency, µM, for inactives: largest response in the series, negative = inhibition, most hits filed as inhibitors. 310,000 tested, 3.5% active. AID 1490;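 note: the enzyme is Sfp with the accession as filed and its product quenches rhodamine fluorescence; 0% = enzyme reaction without inhibitor and -100% = no enzyme wells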
#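 With Hepes-Na pH 7.6 buffer containing 10 mM MgCl2, Sfp (15 nM) modified BHQ-2-YbbR (12.5 uM) using rhodamine-CoA (5 uM). Two reads 30 minutes apart at 525/598 nm yielded each well's rate.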
# L3MBTL1 block = blocks human L3MBTL1 | Q9Y468 | AlphaScreen L3MBTL1–H3K9me1 peptide binding | Potency, µM (doses to about 57.1 µM), without a hit: at the top dose activity, negative = inhibition, hits mostly inhibitors | 230,000 tested, 0.66% active | AID 485360; note: % is set by controls: 0 for no effect and ±100 for the full control effect; nearly all actives have a fitted effect of over 60% in size
# Target sequence (Q9Y468 whole entry, looked up): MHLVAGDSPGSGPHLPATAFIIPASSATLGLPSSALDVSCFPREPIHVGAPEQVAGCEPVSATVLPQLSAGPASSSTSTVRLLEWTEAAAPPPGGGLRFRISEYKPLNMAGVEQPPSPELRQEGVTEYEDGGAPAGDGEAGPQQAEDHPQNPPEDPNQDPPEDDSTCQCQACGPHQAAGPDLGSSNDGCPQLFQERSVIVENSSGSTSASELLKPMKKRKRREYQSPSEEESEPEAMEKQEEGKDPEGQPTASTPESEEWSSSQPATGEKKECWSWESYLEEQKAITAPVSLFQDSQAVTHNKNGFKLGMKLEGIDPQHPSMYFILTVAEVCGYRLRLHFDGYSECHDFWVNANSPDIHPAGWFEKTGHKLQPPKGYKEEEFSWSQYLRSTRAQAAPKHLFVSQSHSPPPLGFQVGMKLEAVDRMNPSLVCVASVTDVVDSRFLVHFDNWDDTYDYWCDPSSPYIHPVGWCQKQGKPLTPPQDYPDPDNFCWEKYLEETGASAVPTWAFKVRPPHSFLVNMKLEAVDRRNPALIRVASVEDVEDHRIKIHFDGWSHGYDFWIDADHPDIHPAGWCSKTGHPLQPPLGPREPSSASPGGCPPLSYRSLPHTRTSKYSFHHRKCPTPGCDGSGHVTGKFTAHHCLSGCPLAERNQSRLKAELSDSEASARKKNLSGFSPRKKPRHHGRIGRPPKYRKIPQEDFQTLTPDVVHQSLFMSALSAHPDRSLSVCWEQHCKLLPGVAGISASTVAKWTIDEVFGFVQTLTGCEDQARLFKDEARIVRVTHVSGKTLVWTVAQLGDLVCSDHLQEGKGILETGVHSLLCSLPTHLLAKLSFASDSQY
#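 L3MBTL1 (50 nM) pre-complexed 30 min with biotinylated H3(1-15)K9me1 peptide (75 nM), then compounds added for 30 min at room temperature; AlphaScreen streptavidin donor/nickel chelate acceptor beads (10 ug/mL final) read after 30 min dark incubation.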
# An asterisk follows results filed as active; ? = inconclusive; · = no result shown; [ ] = remark or other dose. Calls come from the whole dose curve; as a rule, active = well fitted curve in the direction sought with a large enough effect; inconclusive = small, poorly fitted or top-dose-only effect, or another doubt; inactive = no such curve, though single readings can be large; an effect the other way counts as inactive or inconclusive. Potency is the fitted concentration of half-maximal effect.
SMILES,G9a block,HP1b chromo inh,BAZ2B inh,JMJD2A Tudor,Sfp inh,L3MBTL1 block
NC(=S)Nc1cccc(-c2n[nH]c(=S)o2)c1,40µM*,12%,-21%,?,-9%,0%
CN(CC(=O)Nc1ccccc1Cl)C(=O)c1ccc(N2CCCCCC2)c([N+](=O)[O-])c1,?,10%,?,?,·,-20%
CCCCc1nc2c(c3c1C[C@H](C)OC3)CN(C(=O)c1cccnc1)CC2,·,·,·,·,10%,·
COc1ccc(CNC(=O)C2CCCN2)cc1OC (stereo not drawn),18µM*,79µM*,45µM*,3.2µM*,-10%,4%
CCn1c2ccccc2c2c3ncc4cccn4c3ccc21,9%,160%,53%,63%,?,98%
CN1CCN(c2ccc(C(F)(F)F)cc2NC(=O)c2ccco2)CC1,93%,10%,3%,-24%,1%,·
COc1ccc([C@H]2CC(=O)C=C(c3ccc4ncccc4c3)C2)cc1OC,·,12%,·,?,·,-6%
CC(N)C(=O)NC(C(=O)N1CCCC1C(=O)NC(c1ccccc1)c1ccccc1)C(C)C (stereo not drawn),9%[2.33 µM],23%,-3%,89µM*,·,15%
COc1cccc([C@@H]2Oc3ccc(OC)cc3C[C@H]2OC(=O)N[C@H](C)C2CCCCC2)c1,·,·,·,·,-9%,·
O=C(NC(=S)Nc1ccc2c(c1)OCCO2)c1cccc2ccccc12,40µM*,6%,?,?,-6%,-16%
Cc1scc(-c2n[nH]c(=S)n2C(C)c2ccccc2)c1C (stereo not drawn),2µM*,16%,?,79µM*,11%,-1%
COc1ccc(NC(=S)Nc2ccc(C)c(S(=O)(=O)N3CCCCC3)c2)cc1,-31%[59 µM],·,-29%,·,-4%,-10%
Cc1ccc(NC(=O)c2ccc(-n3nncc3-c3ccccc3)cc2)cc1,·,3%[57 µM],·,-15%[57.1 µM],·,·
Cn1c(=O)c(CCc2ccccc2)nc2cnc(OCc3ccccc3)nc21,8%[0.501 µM],·,·,·,-9%,·
CCn1c2ccccc2c2nc3cc(S(=O)(=O)N4CCOCC4)ccc3nc21,2.2µM*,?,1%,-9%[57.1 µM],6.3µM*,14%
CC1CN(CCOCCSc2ccccc2)CC(C)O1 (stereo not drawn),35%[12.7 µM],18%,-19%,-16%,3%,-1%
CCCCOC(=O)/C=C\C(=O)NC(N)=O,45µM*,11%,-4%,1%,-4%,4%
CCOC(=O)CSc1nnc(-c2cccc(Cl)c2)n1CC,-8%[59 µM],20%,·,-7%,16%,0%
COC(=O)C1=C(C)OC(N)=C(C#N)C1c1cc2cccc(C)c2nc1Cl (stereo not drawn),22µM*,·,79µM*,·,-15%,-9%
CC1CC(C)CN(C(=O)Cn2ncc3c([nH]c4ccccc43)c2=O)C1 (stereo not drawn),16%,-5%,-6%[57.1 µM],25µM*,10%,·
O=C(NC1CCN(Cc2ccccc2)CC1)c1cc(S(=O)(=O)Nc2ccc(F)cc2)ccc1Cl,12%,11%,7%,-22%,·,1%
Cc1ccccc1C(=O)NCC(c1cccnc1)N1CCc2ccccc21 (stereo not drawn),5%[59 µM],30%,6%,-15%,·,·
CN1C(=O)c2ccccc2Sc2ccc(NC(=O)c3ccc(C#N)cc3)cc21,-3%[59 µM],29%,-11%,-14%,·,·
Cc1ccc(C(=O)CSc2nc3cc(S(=O)(=O)N4CCOCC4)ccc3o2)cc1,32µM*,5%,2%,-13%,-15%,-4%
OC(CN1CCNCC1)Cn1ccc2ccccc21 (stereo not drawn),4%,·,?,·,3%,-7%
SMILES,G9a block,HP1b chromo inh,BAZ2B inh,JMJD2A Tudor,Sfp inh,L3MBTL1 block
O=C(CC(c1ccc(F)cc1)c1ccco1)Nc1nccs1 (stereo not drawn),28µM*,-18%,?,-34%,-6%,-23%
C/C(=N\NC(=O)c1ccc(O)cc1)c1ccc2c(c1)Nc1ccccc1S2,16µM*,-22%,50µM*,79µM*,-2%,1%
O=C(CCN1C(=O)/C(=C/c2cccs2)SC1=S)N1CCCCC1,10µM*,?,8.9µM*,?,-11%,·
O=C(Nc1cccc(-c2ccc(N3CCCCC3)nn2)c1)c1ccco1,50µM*,10%,-26%,-16%,·,-1%
CCOc1ccc(S(=O)(=O)N2CCN(C(=O)CN3C(=O)NC(C)(C)C3=O)CC2)cc1,6%[2.33 µM],42%,6%,-4%,·,3%
Cc1c(C(=O)NCCN(C)C)oc2c1-c1nn(Cc3ccccc3Cl)cc1CC2,1%[59 µM],37%,5%,-21%,·,·
COCCNC(=O)CSc1ccc(Cl)cc1,0%[59 µM],43%,-17%,10%,18%,-4%
C=CCn1c(-c2c[nH]c3ccccc23)n[nH]c1=S,4µM*,14%,0%,6.3µM*,-17%,1%
CCCn1c(SCC(=O)NCC)nc2sc3c(c2c1=O)CCC3,23%,0%,4%,-12%,17%,·
O=C(Nc1ccc(O)cc1)/C(=C/c1ccco1)NC(=O)c1ccccc1,0%[12.7 µM],27%,?,4%,2%,·
Cc1cccc(CS(=O)(=O)c2nnc([C@H](Cc3ccccc3)NC(=O)OC(C)(C)C)o2)c1,10µM*,67%,4%,-4%,18µM*,·
S=c1[nH]ccn1-c1cccc(Cl)c1,?,-20%,-1%,7.9µM*,-2%,7%
C=CCN1C(=O)c2ccccc2C1(O)Cc1ccccc1 (stereo not drawn),-1%,59%,-14%,-14%,2%,·
O=C1CCn2c1c(O)c1ccccc1c2=O,·,-14%,·,35µM*,·,·
CCOc1cccc(NC(=O)C(Cc2cccs2)c2nn[nH]n2)c1 (stereo not drawn),56µM*,12%,?,-1%,?,5%
CN(C)c1ccc(CC(=O)c2nc3ccccc3s2)cc1,?,?,40µM*,18µM*,?,-16%
c1cc2c(cnc3cscc32)s1,14µM*,41%,-37%,-10%,-15%,0%
Cc1nn(CC(=O)NCCCc2ccccc2)c(=O)c2cccn12,13%[59 µM],39%,-3%,11%,20%,·

# From PubChem BioAssay
